Assay results as given in PubChem BioAssay AID1159580 (chemical genetic matrix, 2015).
Values joined by “and” are separate entries in the source; they are usually repeats but may differ in a detail not shown here. Identical values can stand only once. Among all 5,500 compounds or so, about 2,000 (36%) were called active. Another 18% or so got no clear call; they are omitted. No stated cut-off is given here; in the data, active means normalized growth mostly below about 0.91 (no sharp cut-off); inconclusive means no clear call, values can overlap the other calls; inactive means mostly above about 0.92. The list shows a part of the results.

Test: chemical genetic growth profiling, strain panel (AID 1159580);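 further: tested at 20 µM; growth read once vehicle control cultures reached saturation at 30 °C; 1 = growth at the plate median or of vehicle wells; lower values mean less growth of the strain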
Conditions: S. cerevisiae deletion strains, growth OD

Measured: normalized growth

NC(=O)N1c2ccccc2CC(=O)c2ccccc21
inactive: locus YAL013W, strain DEP1, hits give low values 0.996 | locus YAL021C, strain ccr4, hits give low values 0.991 | locus YAL026C, strain drs2, hits give low values 0.998 | locus YAL030W, strain snc1, hits give low values 0.993 | locus YBL061C, strain skt5, hits give low values 0.994 | locus YBR009C, strain hhf1, hits give low values 0.942 | locus YBR021W, strain FUR4, hits give low values 0.969 | locus YBR023C, strain chs3, hits give low values 1 | locus YBR171W, strain sec66, hits give low values 0.989 | locus YBR229C, strain ROT2, hits give low values 0.993 | locus YBR231C, strain swc5, hits give low values 0.974 | locus YBR279W, strain paf1, hits give low values 0.99 | locus YCL011C, strain gbp2, hits give low values 0.991 | locus YCL016C, strain dcc1, hits give low values 1.01 | locus YCL029C, strain bik1, hits give low values 0.978 | locus YCL069W, strain vba3, hits give low values 0.956 | locus YCR088W, strain abp1, hits give low values 0.976 | locus YDL005C, strain med2, hits give low values 0.971 | locus YDL035C, strain GPR1, hits give low values 0.996 | locus YDL040C, strain nat1, hits give low values 0.992 | locus YDL074C, strain BRE1, hits give low values 1.03 | locus YDL101C, strain DUN1, hits give low values 0.992 | locus YDL134C, strain PPH21, hits give low values 0.989 | locus YDL185W, strain tfp1, hits give low values 0.976 | locus YDL192W, strain arf1, hits give low values 0.975 | locus YDR001C, strain nth1, hits give low values 0.979 | locus YDR069C, strain doa4, hits give low values 0.963 | locus YDR101C, strain arx1, hits give low values 0.994 | locus YDR137W, strain rgp1, hits give low values 0.991 | locus YDR150W, strain NUM1, hits give low values 1 | locus YDR159W, strain sac3, hits give low values 0.931 | locus YDR162C, strain NBP2, hits give low values 1.02 | locus YDR195W, strain ref2 0.927 | locus YDR297W, strain sur2, hits give low values 0.988 | locus YDR318W, strain mcm21, hits give low values 0.962 | locus YDR334W, strain swr1, hits give low values 0.95 | locus YDR335W, strain msn5, hits give low values 0.973 | locus YDR388W, hits give low values 0.991 | locus YDR392W, strain spt3, hits give low values 0.956 | locus YDR502C, strain sam2, hits give low values 0.994 | locus YEL003W, strain gim4, hits give low values 0.987 | locus YEL037C, strain rad23, hits give low values 0.984 | locus YEL061C, strain CIN8 (second series), hits give low values 0.98 | locus YEL061C, strain CIN8, hits give low values 0.998 | locus YER015W, strain faa2, hits give low values 0.993 | locus YER016W, strain bim1, hits give low values 1.01 | locus YER110C, hits give low values 0.975 | locus YER111C, strain swi4, hits give low values 0.993 | locus YER155C, strain BEM2 (second series), hits give low values 0.97 | locus YER155C, strain BEM2, hits give low values 0.982 | locus YER167W, strain BCK2, hits give low values 0.967 | locus YFR010W, strain ubp6, hits give low values 0.947 | locus YGL078C, strain dbp3, hits give low values 0.99 | locus YGL086W, strain mad1, hits give low values 0.974 | locus YGL167C, strain pmr1, hits give low values 0.968 | locus YGL173C, strain kem1, hits give low values 0.948 | locus YGL227W, strain vid30, hits give low values 1.01 | locus YGL240W, strain doc1, hits give low values 0.948 | locus YGL248W, strain PDE1, hits give low values 0.987 | locus YGL253W, strain hxk2, hits give low values 0.966 | locus YGR078C, strain PAC10, hits give low values 1.01 | locus YGR135W, strain pre9, hits give low values 1 | locus YGR229C, strain SMI1, hits give low values 1 | locus YGR252W, strain gcn5, hits give low values 0.922 | locus YHR013C, strain ard1, hits give low values 0.995 | locus YHR027C, strain rpn1, hits give low values 0.972 | locus YHR030C, strain SLT2, hits give low values 0.983 and 0.997 | locus YHR079C, strain IRE1 (second series), hits give low values 0.968 | locus YHR079C, strain IRE1, hits give low values 0.997 | locus YHR094C, strain hxt1, hits give low values 0.978 | locus YHR129C, strain ARP1, hits give low values 0.99 | locus YHR142W, strain chs7, hits give low values 0.977 | locus YHR200W, strain rpn10, hits give low values 0.97 | locus YIL066C, strain RNR3, hits give low values 0.991 | locus YIL073C, strain SPO22, hits give low values 0.955 | locus YIL125W, strain kgd1, hits give low values 0.998 | locus YIR030C, strain dcg1, hits give low values 0.981 | locus YJL092W, strain hpr5, hits give low values 0.995 | locus YJL095W, strain BCK1 (second series), hits give low values 0.997 | locus YJL095W, strain BCK1, hits give low values 1.02 and 0.994 | locus YJL115W, strain asf1, hits give low values 0.992 | locus YJL129C, strain trk1, hits give low values 0.995 | locus YJL134W, strain LCB3, hits give low values 0.99 | locus YJL154C, strain vps35, hits give low values 0.992 | locus YJL164C, strain tpk1, hits give low values 0.972 | locus YJL166W, strain qcr8, hits give low values 0.941 | locus YJL168C, strain set2, hits give low values 0.985 | locus YJL187C, strain SWE1 (second series), hits give low values 1 | locus YJR043C, strain POL32, hits give low values 0.979 | locus YJR066W, strain TOR1, hits give low values 0.946 | locus YJR075W, strain HOC1, hits give low values 1.05
